The panel holds about 83,000 compounds, 20% with a hit somewhere; the sample as a whole holds those more often.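 Cells were grown in 96-well plates and exposed to the test compound at a single concentration for 48 hours; results are reported as percent growth, with values below 10 considered active.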 Activity calls are given as the source filed them.
These compounds were tested on 786-0 renal (assay: NCI-60 one-dose screen, 48 h (100 = growth as untreated, 0 = no growth, -100 = all killed)). Conditions: 10 µM unless noted.

Compound | growth
COC(=O)Nc1nc2ccc(S(=O)c3ccccc3)cc2[nH]1 (stereo not drawn) | 80.4% (inactive)
O=C(c1nn(-c2ccccc2)c2c1CC(NCc1ccc(F)cc1)CC2)N1CCCCC1 (stereo not drawn) | 96.4% (inactive)
CC(C)c1ccc(C(=O)Nc2nc3ccc(O)c(CN(C)C)c3s2)cc1 | 89.9% (inactive)
CCCNC(=O)Nc1ccc2cc3ccc(NC(=O)NCCC)cc3nc2c1 | 82.3% (inactive)
N=C(N)c1ccc(-c2ccc(-c3ccc(Cl)c(Cl)c3)s2)nc1 | -25.8% (active)
CNc1nnc2n(-c3ccccc3)c(=O)c3cnn(-c4ccccc4)c3n12 | 74.7% (inactive)
COc1cc(OC)c(/C=C/C(=O)c2c(OC)cccc2OC)c(OC)c1 | 16.5% (inactive)
Cn1c(I)c(C#CCO[Si](C)(C)C(C)(C)C)c(=O)[nH]c1=O | 99% (inactive)
CC1CCN(CCOc2ccc(CNc3ccc4nc(CCC5CCCCC5)[nH]c4c3)cc2)CC1 | -55.6% (active)
Cc1cn(-c2cc(NC(=O)c3cccc(C#Cc4cccc5[nH]nc(N)c45)c3)cc(C(F)(F)F)c2)cn1 | 26.5% (inactive)
CC1CN(S(=O)(=O)c2oc(-c3ccc(Cl)cc3)nc2C#N)CC(C)O1 (stereo not drawn) | 79% (inactive)
N=C(N)c1ccc(-c2ccc(-c3ccccc3)o2)cc1 | -86% (active)
CCCCCCC12CCC(=O)N1CCc1cncn12 (stereo not drawn) | 112% (inactive)
CCCCCCCCCCCCCCCCCCOc1ccccc1CC(=O)OCC[N+](C)(C)C | 20.8% (inactive)
O=C(CN1CCOCC1)Nc1nc(-c2cc3ccccc3oc2=O)cs1 | 103% (inactive)
O=c1[nH]c(-c2ccccc2)nc2sc3cc(O)ccc3c12 | 79.3% (inactive)
Cc1cc(C(=O)O)c(C)n1-c1cccc(C(=O)O)c1 | 106% (inactive)
COc1ccc(C/C(C)=C(/c2ccc(OCCN(C)C)cc2)c2ccc(OC(=O)NCc3ccccc3)cc2)cc1 | 61.1% (inactive)
O=S(=O)(Nc1ccc(F)cc1F)c1ccc(-c2cnc(C3CC3)o2)cc1 | 44% (inactive)
Cc1ccc(NC(=O)Cn2cc(CN3CCN(c4ccnc5cc(Cl)ccc45)CC3)nn2)cc1 | 96% (inactive)

Compound | growth
Cc1cc(=O)oc2cc(OCc3nn4c(Nc5nc6ccccc6s5)c(-c5ccccc5)nc4s3)ccc12 | 103% (inactive)
OB1OCc2cc(/C=C/c3cccc(C(F)(F)F)c3)ccc21 | -27.2% (active)
CC1(C)CC(=O)C2=C(C1)N(c1ccc(OC(F)(F)F)cc1)C(N)=C(C#N)C2c1ccc(Br)cc1F (stereo not drawn) | 35.7% (inactive)
C=C1CC[C@@H]2[C@](C)(COC(C)=O)[C@H](OC(C)=O)CC[C@@]2(C)[C@@H]1CC(Nc1ccc(S(=O)(=O)Nc2ncccn2)cc1)C1=CCOC1=O (stereo partly drawn) | -10.1% (active)
COCCOc1cc2ncnc(N3CCN(c4ncc(S(=O)(=O)N5CCCCC5)cn4)CC3)c2cc1OCCOC | 108% (inactive)
COC(=O)[C@]1(C)CCC[C@]2(C)[C@H]3C[C@H]4C(C(C)C)=C[C@]3(CC[C@H]21)[C@@H]1C(=O)CC[C@H](OCCC#N)[C@@H]14 | 81% (inactive)
O=C1c2c(c3c4ccccc4[nH]c3c3ccc4ccccc4c23)C(=O)N1CCN1CCNCC1 | 79.7% (inactive)
COC(=O)c1nc(-c2ccc(C)cc2)oc1S(=O)(=O)c1cccc(OC)c1 | 85.2% (inactive)
COc1ccc2c(c1)CC[C@H](O)/C2=C/c1cc(OC)c(OC)c(OC)c1 | 16.1% (inactive)
C=CC[Se]C(=O)Cc1c(C)n(C(=O)c2ccc(Cl)cc2)c2ccc(OC)cc12 | -50.5% (active)
Cc1ccc(C)n1-c1ccccc1-n1c(C)ccc1C | 101% (inactive)
O=C(NNC(=O)c1ccc(NC(=O)c2ccccn2)cc1)Nc1ccc([N+](=O)[O-])cc1 | 96.5% (inactive)
CCCCCCCCCCCCCCCCOCCCOP(=O)(O)C1CCCN(O)C1=O (stereo not drawn) | -10.4% (active)
Cc1[nH]c(C(=O)Nc2ccccc2OC2CCNCC2)c(Cl)c1Cl | -56.6% (active)
c1csc(-c2ccc(CNc3c4ccccc4nc4ccccc34)cc2)c1 | 30.1% (inactive)
O=C1/C(=C/c2ccccc2O)CC/C1=C\c1ccccc1O | 54.3% (inactive)
CN(C)S(=O)(=O)c1cccc(C(=O)Nc2nc(-c3ccc(F)c(F)c3)cs2)c1 | 64.9% (inactive)
COc1ccc(C/C(C)=C(\c2ccc(Cl)cc2)c2ccc(OCCN3CCCCC3)cc2)cc1 | 93.8% (inactive)
N#Cc1c(-c2ccc(Cl)cc2)nc(NN2C(=O)c3ccccc3C2=O)nc1N1CCOCC1 | 99.8% (inactive)

These compounds were tested on COLO 205 colon in the same assay as above. Conditions: 10 µM unless noted.

Compound | growth
COC(=O)Nc1nc2ccc(S(=O)c3ccccc3)cc2[nH]1 (stereo not drawn) | 67.5% (inactive)
O=C(c1nn(-c2ccccc2)c2c1CC(NCc1ccc(F)cc1)CC2)N1CCCCC1 (stereo not drawn) | 108% (inactive)
CC(C)c1ccc(C(=O)Nc2nc3ccc(O)c(CN(C)C)c3s2)cc1 | 84.7% (inactive)
CCCNC(=O)Nc1ccc2cc3ccc(NC(=O)NCCC)cc3nc2c1 | 99.3% (inactive)
N=C(N)c1ccc(-c2ccc(-c3ccc(Cl)c(Cl)c3)s2)nc1 | -40.5% (active)
CNc1nnc2n(-c3ccccc3)c(=O)c3cnn(-c4ccccc4)c3n12 | 84.7% (inactive)
COc1cc(OC)c(/C=C/C(=O)c2c(OC)cccc2OC)c(OC)c1 | -13.4% (active)
Cn1c(I)c(C#CCO[Si](C)(C)C(C)(C)C)c(=O)[nH]c1=O | 82.7% (inactive)
CC1CCN(CCOc2ccc(CNc3ccc4nc(CCC5CCCCC5)[nH]c4c3)cc2)CC1 | -84.7% (active)
Cc1cn(-c2cc(NC(=O)c3cccc(C#Cc4cccc5[nH]nc(N)c45)c3)cc(C(F)(F)F)c2)cn1 | 18.6% (inactive)
CC1CN(S(=O)(=O)c2oc(-c3ccc(Cl)cc3)nc2C#N)CC(C)O1 (stereo not drawn) | 2.95% (active)
N=C(N)c1ccc(-c2ccc(-c3ccccc3)o2)cc1 | -87.7% (active)
CCCCCCC12CCC(=O)N1CCc1cncn12 (stereo not drawn) | 106% (inactive)
CCCCCCCCCCCCCCCCCCOc1ccccc1CC(=O)OCC[N+](C)(C)C | -67.3% (active)
O=C(CN1CCOCC1)Nc1nc(-c2cc3ccccc3oc2=O)cs1 | 120% (inactive)
O=c1[nH]c(-c2ccccc2)nc2sc3cc(O)ccc3c12 | 110% (inactive)
Cc1cc(C(=O)O)c(C)n1-c1cccc(C(=O)O)c1 | 92.5% (inactive)
COc1ccc(C/C(C)=C(/c2ccc(OCCN(C)C)cc2)c2ccc(OC(=O)NCc3ccccc3)cc2)cc1 | 20.4% (inactive)
O=S(=O)(Nc1ccc(F)cc1F)c1ccc(-c2cnc(C3CC3)o2)cc1 | 16.2% (inactive)
Cc1ccc(NC(=O)Cn2cc(CN3CCN(c4ccnc5cc(Cl)ccc45)CC3)nn2)cc1 | 98.8% (inactive)

Compound | growth
Cc1cc(=O)oc2cc(OCc3nn4c(Nc5nc6ccccc6s5)c(-c5ccccc5)nc4s3)ccc12 | 104% (inactive)
OB1OCc2cc(/C=C/c3cccc(C(F)(F)F)c3)ccc21 | 25.6% (inactive)
CC1(C)CC(=O)C2=C(C1)N(c1ccc(OC(F)(F)F)cc1)C(N)=C(C#N)C2c1ccc(Br)cc1F (stereo not drawn) | 93.8% (inactive)
C=C1CC[C@@H]2[C@](C)(COC(C)=O)[C@H](OC(C)=O)CC[C@@]2(C)[C@@H]1CC(Nc1ccc(S(=O)(=O)Nc2ncccn2)cc1)C1=CCOC1=O (stereo partly drawn) | -12.1% (active)
COCCOc1cc2ncnc(N3CCN(c4ncc(S(=O)(=O)N5CCCCC5)cn4)CC3)c2cc1OCCOC | 121% (inactive)
COC(=O)[C@]1(C)CCC[C@]2(C)[C@H]3C[C@H]4C(C(C)C)=C[C@]3(CC[C@H]21)[C@@H]1C(=O)CC[C@H](OCCC#N)[C@@H]14 | 85.2% (inactive)
O=C1c2c(c3c4ccccc4[nH]c3c3ccc4ccccc4c23)C(=O)N1CCN1CCNCC1 | 79.1% (inactive)
COC(=O)c1nc(-c2ccc(C)cc2)oc1S(=O)(=O)c1cccc(OC)c1 | -8.96% (active)
COc1ccc2c(c1)CC[C@H](O)/C2=C/c1cc(OC)c(OC)c(OC)c1 | -48.8% (active)
C=CC[Se]C(=O)Cc1c(C)n(C(=O)c2ccc(Cl)cc2)c2ccc(OC)cc12 | -32.1% (active)
Cc1ccc(C)n1-c1ccccc1-n1c(C)ccc1C | 114% (inactive)
O=C(NNC(=O)c1ccc(NC(=O)c2ccccn2)cc1)Nc1ccc([N+](=O)[O-])cc1 | 114% (inactive)
CCCCCCCCCCCCCCCCOCCCOP(=O)(O)C1CCCN(O)C1=O (stereo not drawn) | 4.27% (active)
Cc1[nH]c(C(=O)Nc2ccccc2OC2CCNCC2)c(Cl)c1Cl | -9.94% (active)
c1csc(-c2ccc(CNc3c4ccccc4nc4ccccc34)cc2)c1 | 5.13% (active)
O=C1/C(=C/c2ccccc2O)CC/C1=C\c1ccccc1O | 107% (inactive)
CN(C)S(=O)(=O)c1cccc(C(=O)Nc2nc(-c3ccc(F)c(F)c3)cs2)c1 | 103% (inactive)
COc1ccc(C/C(C)=C(\c2ccc(Cl)cc2)c2ccc(OCCN3CCCCC3)cc2)cc1 | 95.3% (inactive)
N#Cc1c(-c2ccc(Cl)cc2)nc(NN2C(=O)c3ccccc3C2=O)nc1N1CCOCC1 | 110% (inactive)

— PubChem BioAssay (NCI)
